MARV entry inh = blocks Marburg virus binding to or entry into cells; Marburg virus pseudotyped entry inhibition, cell reporter; Potency, µM (doses to about 37.8 µM), without a hit: at the highest dose activity change, negative = inhibition, hits mostly inhibitors; 300,000 tested, 1.8% active; calls by dose curve; tested in HEK293 cells; further: potency means the concentration at half of the fitted maximal effect
HCMV antiviral = human cytomegalovirus inhibition | activity change, negative = inhibition, % at 57.5 µM | AID 1259415 | HFF cells, HCMV-luciferase reporter, 72 h; active compounds read low | 410,000 tested, 4.5% active; in the data active means activity change below about -60%; inconclusive means no clear call, values can overlap the other calls; inactive means above about -39%
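Inhibition of viral replication was scored as loss of reporter luminescence in HFFs infected with HCMV-luciferase (MOI 1 PFU/cell) for 72 h; compounds tested at 2 doses, normalized to buffer and Salinomycin controls.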
HCV inhibitor = inhibitors of hepatitis C virus infection. Huh7.5.1 HCVcc-Cre infection, luciferase reporter, 44 h. Potency, µM (highest dose often 41.8 µM), for inactives: at the top dose activity change, negative = inhibition, most hits filed as inhibitors. 340,000 tested, 3.4% active. AID 651820; further: potency means the concentration at half of the fitted maximal effect
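Seed cells (1,000/well) for 4 h; treat with compound and infect with HCVcc-Cre, moi about 0.5. Incubate 44 h, then detect luciferase activity.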
Pf growth 48h = inhibits P. falciparum growth in the first generation, 48 h | P. falciparum luciferase growth in erythrocytes, 48 h | Potency, µM (series often up to 28.7 µM), without a hit: top-dose activity change, negative = inhibition, most hits filed as inhibitors | AID 504832 | 310,000 tested, 5.9% active; further: potency means the concentration at half of the fitted maximal effect
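Erythrocytes infected with P. falciparum carrying an integrated firefly luciferase reporter (2% hematocrit, 0.1% parasitemia final) were exposed to compounds in RPMI 1640 with 0.5% Albumax at 37 C, 5% CO2. Growth inhibition was scored as reduced luminescence.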
LASV entry inh = Lassa virus entry inhibition. AID 540256. Potency, µM (top dose mostly 37.9 µM), without a hit: top-dose activity change, negative = inhibition, hits mostly inhibitors. 300,000 tested, 1.2% active. Lassa virus pseudotype entry inhibition, cell reporter; calls by dose curve; tested in HEK293 cells; further: potency means the concentration at half of the fitted maximal effect; nearly all actives have a fitted effect of over 50% in size
Pf growth 96h = P. falciparum growth inhibition at 96 hour, primary screen for plastid delayed-death inhibitors; P. falciparum luciferase reporter growth, 96 h; Potency, µM (highest dose often 28.7 µM), for the others: at the top dose activity change, negative = inhibition, usual class: inhibitors; 320,000 tested, 6.9% active; further: potency means the concentration at half of the fitted maximal effect
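Compounds incubated with erythrocytes infected by luciferase-expressing P. falciparum (2% hematocrit, 0.05% parasitemia final) for 96 hours, 37 C in 5% CO2. Growth inhibition scored as decreased luciferase luminescence.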
* = called active by the depositor; i = inactive; ? = inconclusive; · = no result shown; [ ] = remark or other dose. Most compounds without a hit are left out; they make up all but 14% or so of the library. Unless noted, the call rests on the fitted dose curve; in most records, active means well fitted inhibition curve with a large enough effect; inconclusive means small, poorly fitted or top-dose-only effect, or another doubt; inactive means no such curve, though single readings can be large or run the other way. On the % scale 0 is the no-effect control and ±100 the full control effect.

SMILES	MARV entry inh	HCMV antiviral	HCV inhibitor	Pf growth 48h	LASV entry inh	Pf growth 96h
CCCC(=O)Nc1ccc2nc(SCCOc3ccccc3)sc2c1	-26%[46.1 µM]	-60*	·	·	-16%[46.1 µM]	·
Cc1ccc(OC(=O)c2snnc2C)cc1C	-5%[46.1 µM]	3	·	·	-1%[46.1 µM]	·
COCCn1nnnc1CN(Cc1ccco1)Cc1cc2cc3c(cc2[nH]c1=O)OCO3	2%	6	11%	6%	0%	-11%
Cc1cc(C)n2nc(SCc3nnc(SCCCCl)o3)nc2n1	-2%	-20	-16%	?	6%	?
Cc1cc(Cl)ccc1C(O)c1ncc(-c2ccc3ccccc3c2)[nH]1 (configuration not stated)	·	16	·	·	·	·
CCN(CC)S(=O)(=O)c1ccc(-c2nnc(SCC(=O)Nc3cc(OC)cc(OC)c3)o2)cc1	4%	39	-9%	13µM*	1%	·
COC(=O)[C@H](Cc1ccccc1)N1C[C@@H](N2CCC[C@H]2C)CS1(=O)=O	·	6	·	·	·	·
CCN(CC)c1ccc(NC(=O)COc2ccccc2C#N)cc1S(=O)(=O)Nc1ccc(OC)cc1	?	14	?	8.3µM*	?	4.1µM*
O=C(Nc1ccc(S(=O)(=O)N2CCCCC2c2cccnc2)cc1)c1ccc(Br)cc1 (configuration not stated)	·	-98*	·	·	?	·
ON=C(c1ccccc1)c1ccc2c3c(cccc13)CC2	·	-62*	·	·	·	·
Oc1c(CNc2ccccc2)cc(COCc2ccccc2)c2cccnc12	·	-100*	·	1.2µM*	·	3.3µM*
COc1cc(Nc2nccc3[nH]c(-c4cccc(C(C)C)c4)nc23)cc(OC)c1OC	·	-14	·	·	·	·
CCC(=O)NCCc1cc2ccc(C)cc2[nH]c1=O	·	4	?	23%	·	11%
C=CCN(c1ccccc1C(=O)O)S(=O)(=O)c1ccc(NC(=O)OC)cc1	1%[46.1 µM]	17	-10%	2.3µM*	20%	48%
Cc1cccc(N(C)c2cc(-c3ccc(F)cc3)nc3ccnn23)c1	·	-1	·	·	·	·
CCC(Cc1ccccc1)NC(=O)CN(C)S(=O)(=O)c1ccc2c(c1)c(=O)n(C)c(=O)n2C (configuration not stated)	5%	-21	?	·	·	7.4µM*
CCn1c2ccccc2c2cc(NC(=O)c3ccc(C)c([N+](=O)[O-])c3)ccc21	-19%	1	?	-27%	?	44%
CC1(C(=O)NCCc2c[nH]c3ccccc23)CCN1Cc1csc2ccccc12 (configuration not stated)	·	-17	·	·	·	·
O=C(Nc1ccc(S(=O)(=O)NCCc2ccccc2)cc1)c1ccncc1	·	-20	11µM*	29%	·	?
COc1ccc(Cn2cc(CN3CC(N4CCN(CCO)CC4)CS3(=O)=O)nn2)cc1 (configuration not stated)	·	-8	·	·	·	·
CCCn1c(NC(=O)c2ccc(F)cc2)nc2ccccc21	-11%[46.1 µM]	108	-4%	0%	0%	0%
CCc1ccc2c(c1)cc(CN(C(=S)Nc1cccc(C)c1)C1CC1)c1nnnn12	?	-18	-20%	?	?	2.3µM*
O=C1CC(c2nc3ccccc3[nH]2)CN1c1cccc(Cl)c1 (configuration not stated)	13%[46.1 µM]	-21	·	·	-2%[46.1 µM]	·
CN(C(=S)NC(=O)C1CCCC1)c1ccccc1	·	-12	·	·	·	·
O=C(Nc1ccc(Cl)c(S(=O)(=O)N2CCOCC2)c1)C1CCCC1	·	5	?	·	·	·
